According to PubChem BioAssay (NCATS):
Inconclusive results are not listed. Unmarked numbers belong to inactive results. Calls of active or inactive are those of the source. The call rests on the fitted dose curve; in most records, active means well fitted inhibition curve with a large enough effect; inconclusive means small, poorly fitted or top-dose-only effect; inactive means flat fitted curve, though single readings scatter.

target: Glutathione peroxidase 1 (Homo sapiens) (UniProt P07203); test: Primary qHTS Assay for Inhibitors of Recombinant Selenoprotein Glutathione Peroxidase 1 (GPX1) (AID 1845191); settings: recombinant GPX1, GR-coupled NADPH fluorescence, 15 min; series mostly up to 27.7 µM; activity, negative = inhibition: at the top concentration; further: nearly all actives have a fitted effect of over 65% in size
Sequence (P07203 whole entry, looked up): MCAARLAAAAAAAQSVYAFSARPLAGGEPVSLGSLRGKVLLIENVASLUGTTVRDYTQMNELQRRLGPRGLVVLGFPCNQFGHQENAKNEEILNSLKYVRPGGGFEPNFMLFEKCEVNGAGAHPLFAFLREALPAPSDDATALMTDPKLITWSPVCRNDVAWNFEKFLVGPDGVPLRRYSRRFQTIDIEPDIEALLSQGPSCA
Procedure, shortened: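 Recombinant GPX1 (10 nM final) was preincubated with compound for 30 min at room temperature, then reacted with 1 mM GSH, 0.5 mM CHP, 0.5 mM NADPH and 100 nM glutathione reductase; NADPH fluorescence (340/450 nm) was read at 0 and 15 min.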
On the % scale 0 is the no-effect control and ±100 the full control effect.

Row | SMILES | activity, negative = inhibition | outcome
1 | CC(C)=CC1C[C@](C)(O)[C@@H]2[C@H]3CCC4[C@@]5(C)CC[C@H](O[C@@H]6OC[C@H](O)[C@H](O[C@@H]7O[C@H](CO[C@@H]8O[C@H](CO)[C@@H](O)[C@H](O)[C@H]8O)[C@@H](O)[C@H](O)[C@H]7O)[C@H]6O[C@@H]6O[C@@H](C)[C@H](O)[C@@H](O)[C@H]6O)C(C)(C)[C@@H]5CC[C@@]4(C)[C@@]34CO[C@@]2(C4)O1 (some centres undefined) | 1.83% [at 15.3 µM] | 
2 | CC(=O)c1[nH]cc(CCC(=O)O)c1CC(=O)O | -6.53% [at 48.8 µM] | 
3 | CN1C(=O)N(c2cc(Cl)cc(Cl)c2)C(=O)[C@@]1(C)Cc1ccc(Br)cc1 | -22% [at 48.8 µM] | 
4 | CC(=O)OC1C(O)C(C)(O)C(/C=C/C(=O)O)C2(C)CCCC(C)(C)C12 (centres undefined) |  | inactive
5 | CNc1nc(C)nc(N[C@H]2CCC[C@@H](C(=O)NCc3ccc(C#N)cc3C(F)(F)F)C2)n1 |  | inactive [at 48.8 µM]
6 | CC1=C2CC(=O)C(C)CC/C=C(\C)CC2(O)OC1=O (centres undefined) | -12.7% [at 48.8 µM] | 
7 | CC(NC(=O)c1ccccc1N)C(=O)O (centres undefined) | -0.74% [at 48.8 µM] | 
8 | C/C(=C\CCC(C)C1CC(O)C2(C)C3CCC4C(C)(C)C(OC5OCC(O)C(O)C5O)CCC45CC35CC(O)C12C)C(=O)O (centres undefined) |  | inactive [at 15.3 µM]
9 | COc1c(C)c(OCC=C(C)C)cc2c1CNC2=O | -2.32% [at 48.8 µM] | 
10 | CC(C)/C=C1/NC(=O)C(C(C)C)n2c1nc1c(O)cccc1c2=O (centres undefined) |  | inactive
11 | N[C@@H](CCNCc1ccc(Cl)cc1)C(=O)N1CCCCC1 |  | inactive [at 48.8 µM]
12 | CC(=O)OC12CC(C)C(O)C1/C=C(/COC1OC(CO)C(O)C(O)C1O)CCC1C(/C=C(\C)C2=O)C1(C)C (centres undefined) | -16.6% | 
13 | OC[C@@]1(O)CO[C@H](OC[C@H]2O[C@@H](OC(CCCCc3ccc(O)cc3)CCc3ccc(O)cc3)[C@H](O)[C@@H](O)[C@@H]2O)[C@@H]1O (some centres undefined) | 4.37% [at 15.3 µM] | 
14 | C/C(=C/CO)CC[C@H]1[C@]2(C)C[C@H](O)CC(C)(C)[C@H]2CC[C@]1(C)O | -6.43% | 
15 | C=C1C2(C)CC3C4(C)OC(C5OC56C4=CC(=O)OC6(C)C)C3(C)C13C(=O)OC(C)C3(O)C2=O (centres undefined) | -5.74% | 
16 | C=C(C)[C@@H]1CC[C@]2(C(=O)O)CC[C@]3(C)[C@H](CCC4[C@@]5(C)CCC(=O)C(C)(C)C5C(O)C[C@]43C)C12 (some centres undefined) |  | inactive
17 | NC(=O)c1ccc(F)c2c1C[C@@H](N(C1CCC1)C1CCC1)CO2 | 1.49% [at 48.8 µM] | 
18 | CC1(C)C=Cc2c(ccc3c2[N+]([O-])=C2C3(O)CC34NC(=O)C5(CCCN5C3=O)CC4C2(C)C)O1 (centres undefined) |  | inactive
19 | CC1(C(=O)O)CCCC2(C)C3CC4C5CC3(CCC12)CC45C (centres undefined) | -13% [at 48.8 µM] | 
20 | C[C@@H]1O[C@@H](O[C@H]2[C@@H]3C=CO[C@@H](O[C@@H]4O[C@H](CO)[C@@H](O)[C@H](O)[C@H]4O)[C@@H]3[C@@]3(CO)O[C@@H]23)[C@H](O)[C@H](OC(=O)/C=C/c2ccc(O)c(O)c2)[C@H]1O |  | inactive [at 15.3 µM]

Row | SMILES | activity, negative = inhibition | outcome
21 | O=C(Cn1c2ccccc2c2nc3n(c(=O)c21)CCS3)N1CCCC1 |  | inactive [at 48.8 µM]
22 | CC12CC(c3ccoc3)OC(=O)C1CCC1(C)C2CCC(O)C1(C)O (centres undefined) |  | inactive
23 | CC1CC(O)/C=C/C(O)/C=C\C(=O)O1 (centres undefined) | -2.77% [at 48.8 µM] | 
24 | C[C@@H]1O[C@@H](O[C@H]2[C@H](O[C@H]3[C@H](O[C@H]4CC[C@@]5(C)C(CC[C@]6(C)C5CC=C5[C@@H]7CC(C)(C)C[C@@H](O)[C@]7(C)CC[C@]56C)[C@@]4(C)CO)O[C@H](C(=O)O)[C@@H](O)[C@@H]3O)O[C@H](CO)[C@H](O)[C@@H]2O)[C@H](O)[C@H](O)[C@H]1O (some centres undefined) |  | inactive [at 15.3 µM]
25 | C=C1C(=O)OC2CC(COC(=O)C(C)C)=C(C(C)CCCOC(C)=O)[C@@H](OC(C)=O)C12 (some centres undefined) |  | inactive
26 | COC(=O)/C=C/c1ccc(O[C@@H]2O[C@H](CO)[C@@H](O)[C@H](O)[C@H]2O)cc1 |  | inactive
27 | COc1cc2c(c(OC)c1O)C(c1ccc(O)cc1)C1C(=O)OC3C(COC(=O)C1=C2)OC(CO)(OC1OC(COC(=O)/C=C/c2ccc(OC4OC(C)C(O)C(O)C4O)cc2)C(O)C(O)C1O)C3O (centres undefined) | -9.35% [at 15.3 µM] | 
28 | N#CN1CCC[C@@H](n2nc(-c3ccc(Oc4ccc(F)cc4F)cc3)c(C(N)=O)c2N)C1 |  | inactive [at 48.8 µM]
29 | OC[C@H]1O[C@@H](OCCc2ccccc2)[C@H](O)[C@@H](O)[C@@H]1O | -13% [at 48.8 µM] | 
30 | O=C(O)CC/C=C\C[C@H]1CO[C@@H](c2ccccc2Cl)O[C@H]1c1ccccc1O |  | inactive [at 48.8 µM]
31 | COc1cc(C(=O)OCC2=CCC3C(C(=O)O)=COC(O[C@@H]4O[C@H](CO)[C@@H](O)[C@H](O)[C@H]4O)C23)ccc1O (some centres undefined) | -5.74% | 
32 | CC1(C)C[C@@H]2[C@H](C1)[C@@]1(C)C[C@]13C(O)OC[C@]3(O)[C@H]2O (some centres undefined) |  | inactive [at 48.8 µM]
33 | CC/C=C/C=C/C1(C)OC(CC(CO)OC)=CC1=O (centres undefined) |  | inactive [at 48.8 µM]
34 | COc1cc(C)c(C(=O)O[C@@H]2[C@H](O)[C@@H](CO)O[C@H]2n2ccc(=O)[nH]c2=O)c(OC)c1 |  | inactive
35 | CO[C@H]1c2cc(C(C)C)c(O)c(O)c2[C@@]23CCCC(C)(C)C2[C@@H]1OC3=O (some centres undefined) |  | inactive
36 | C=C1CC/C=C(/C(=O)O)CCC2C1CC2(C)C (centres undefined) |  | inactive [at 48.8 µM]
37 | COC(=O)C1=COC(OC2OC(CO)C(O)C(O)C2O)C2C(COC(=O)/C=C/c3ccc(O)c(O)c3)C(O)C(O)C12 (centres undefined) |  | inactive [at 15.3 µM]
38 | C=C1CCC2[C@@](C)(C(=O)O)CCC[C@@]2(C)[C@@H]1CCc1ccoc1 (some centres undefined) | -8.6% | 
39 | COCCN1CCC(C(=O)NO)(S(=O)(=O)c2ccc(Oc3ccc(OC(F)(F)F)cc3)cc2)CC1 | -18% [at 48.8 µM] | 
